The campaign covered roughly 310,000 compounds. About 14,000 (4.5%) showed an effect of 50% or more. The effect is printed as a negative number. Shown is part of a subset that was picked to be rich in strong results.
target: human ether-à-go-go-related gene (hERG) potassium channel (human, UniProt Q12809); assay: primary screen, population patch clamp on CHO cells stably expressing hERG; higher = less effect of the substance
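Note: peak tail current of the secondary pulse compared with the same well before compound.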

Chain of human ether-à-go-go-related gene (hERG) potassium channel (Q12809 whole entry, looked up): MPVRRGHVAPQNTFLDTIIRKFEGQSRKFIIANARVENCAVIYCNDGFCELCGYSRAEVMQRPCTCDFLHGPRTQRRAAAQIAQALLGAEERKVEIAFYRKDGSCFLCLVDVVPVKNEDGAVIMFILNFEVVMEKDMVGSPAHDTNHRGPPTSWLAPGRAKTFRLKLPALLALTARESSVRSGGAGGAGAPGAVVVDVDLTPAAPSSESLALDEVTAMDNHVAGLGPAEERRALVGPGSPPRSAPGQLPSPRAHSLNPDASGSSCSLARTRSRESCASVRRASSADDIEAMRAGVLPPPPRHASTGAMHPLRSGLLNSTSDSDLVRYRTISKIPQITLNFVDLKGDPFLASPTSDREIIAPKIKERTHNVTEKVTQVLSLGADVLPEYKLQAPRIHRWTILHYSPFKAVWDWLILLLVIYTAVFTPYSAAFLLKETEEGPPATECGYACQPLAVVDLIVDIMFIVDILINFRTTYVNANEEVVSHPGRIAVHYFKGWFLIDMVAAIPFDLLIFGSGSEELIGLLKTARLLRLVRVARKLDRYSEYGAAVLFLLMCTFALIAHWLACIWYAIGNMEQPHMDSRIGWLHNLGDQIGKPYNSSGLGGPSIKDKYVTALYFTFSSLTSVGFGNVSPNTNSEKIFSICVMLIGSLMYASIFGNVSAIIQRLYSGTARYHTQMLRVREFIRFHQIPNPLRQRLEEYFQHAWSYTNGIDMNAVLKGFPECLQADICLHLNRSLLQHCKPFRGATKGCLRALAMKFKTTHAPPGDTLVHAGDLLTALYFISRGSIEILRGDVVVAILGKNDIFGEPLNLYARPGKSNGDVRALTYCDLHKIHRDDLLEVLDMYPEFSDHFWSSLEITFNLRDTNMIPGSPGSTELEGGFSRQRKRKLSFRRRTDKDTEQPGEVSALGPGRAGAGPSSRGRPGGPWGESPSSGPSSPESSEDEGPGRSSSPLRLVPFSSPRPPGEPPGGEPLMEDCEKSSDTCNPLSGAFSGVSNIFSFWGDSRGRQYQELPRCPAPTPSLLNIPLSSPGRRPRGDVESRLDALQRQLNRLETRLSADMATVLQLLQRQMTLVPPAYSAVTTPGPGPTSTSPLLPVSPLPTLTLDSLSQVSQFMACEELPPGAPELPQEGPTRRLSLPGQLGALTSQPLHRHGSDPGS

SMILES	hERG current change (%, negative = inhibition) at 10uM
COc1cccc(CNC(=O)CCC2CCCN(c3cc(C)nc(N(C)C)n3)C2)c1 (stereo not drawn)	-62.4%
O=C(CSc1nc2c(c(=O)n1-c1ccc(Cl)cc1)SCC2)N1CCOCC1	-14.2%
COc1ccc(NC(=O)CNC(=O)C2CCCCC2)cc1	18.1%
CCOC(=O)c1c(C)oc2cc(Cl)c(O)c(CN(C)C)c12	-6.79%
Cc1csc(NC(=O)CSc2nnc(Cc3cccn3C)n2CCc2ccccc2)n1	-4.35%
CSc1cccc(CN2CCN(Cc3ccc(F)c(F)c3)C(CCO)C2)c1 (stereo not drawn)	-69.5%
COc1ccc(C(=O)c2cnc[nH]2)cc1OC	10.9%
Cc1ccc(C(=O)Nc2cccc(C(F)(F)F)c2)cc1NC(=O)c1ccno1	-67%
C/C(=N\NC(=O)CN1CCN(c2ccc(F)cc2)CC1)c1ccco1	-30.3%
COc1ccc(S(=O)(=O)N2CCN(C)CC2)cc1C(=O)Nc1ccccc1	1.79%
Cc1ccccc1NC(=O)c1ccc(-n2cncn2)nc1	-14.1%
CN(C)c1cccc(NC2=CC(=[N+]3CCOCC3)CC(C)(C)C2)c1.[I-]	-65.6%
[Br-].c1ccc(-c2cn(-c3ccccc3)c3[n+]2CCCS3)cc1	-3.51%
Cc1cc(-c2nnc(SCC(=O)Nc3ccccc3F)n2N)n[nH]1	13.8%
O=C(NC1CC1)c1ccc(F)cc1Cl	21%
OCCC1CN(C2CCN(c3ccccc3)CC2)CCN1Cc1ccc(F)c(F)c1 (stereo not drawn)	-71.2%
CCN(C(=O)CSc1nc2ccccc2o1)C1CCS(=O)(=O)C1 (stereo not drawn)	-3.25%
CC(C)Oc1ccc(C2CC(=O)N(Nc3ccc([N+](=O)[O-])cc3[N+](=O)[O-])C2=O)cc1 (stereo not drawn)	-15.6%
Cc1ccc(Cn2c(N3CCCCCC3)nc3c2c(=O)[nH]c(=O)n3C)cc1	0.362%
CC(=O)c1cc(O)c2ccccc2c1O	-2.58%
NC(=O)C(=O)N/N=C/c1c2ccccc2cc2ccccc12	-11.1%

SMILES	hERG current change (%, negative = inhibition) at 10uM
COc1ccc(Br)cc1/C=N/Nc1ccccn1	14.8%
CCOC(=O)C1CCN(Cc2ccc(C(=O)OC)cc2)CC1	-14.6%
CNC(=S)NC1CC2CCC(C1)N2Cc1ccccc1 (stereo not drawn)	-16.5%
CCn1c2ccccc2c2nnc(SCC(=O)N(C)C3CCS(=O)(=O)C3)nc21 (stereo not drawn)	-21%
COc1ccc(S(=O)(=O)N2CCC(CN3C(=O)c4cccc5cccc(c45)C3=O)CC2)cc1	7.22%
CCOc1ccc(-c2nnc3ccc(SCC(=O)NCc4ccco4)nn23)cc1	-8.72%
Cc1ccc2nc(SCC(=O)NC3CCCC3)nc(=O)n2c1	-25.1%
COc1ccccc1N1CC(C(=O)Nc2nnc(SCC(=O)NC(C)C)s2)CC1=O (stereo not drawn)	20.1%
CCCCCn1c(CN2CCCCC2CC)nc2c1c(=O)n(C)c(=O)n2C (stereo not drawn)	-44.7%
Cc1cc(C)c2c(N)c3ccccc3nc2n1	-53.9%
C=CCSc1nnc(NC(=O)CSc2nc3ccccc3[nH]2)s1	9.74%
CCOC(=O)c1sc(N)c(C#N)c1CSc1nnc(C2CCCCC2)n1N	-1.65%
COc1ccc(CN2CCC(=O)N([C@H](CO)Cc3ccccc3)CC2)cc1	-2.16%
O=C(CSc1ccc2nnc(-c3cccnc3)n2n1)c1ccccc1	-70%
Cn1c(=NC(=O)CS(=O)(=O)c2ccccc2)sc2cc([N+](=O)[O-])ccc21	-36.5%
COc1ccc(/C(C)=N/NC(=O)c2cc(-c3cccnc3)nc3ccccc23)cc1	10.6%
O=C(Oc1ccc(/C=N/Nc2nc(N3CCCCC3)nc(N3CCCCC3)n2)cc1)c1ccco1	-9.1%
CCOC(=O)C1CCN(c2nc3ccccc3nc2C(C#N)C(=O)OCCOC)CC1 (stereo not drawn)	-27.4%
COc1cc(C(=O)NCC(=O)OCC(=O)N2CCc3ccccc32)cc(OC)c1OC	3.43%
Cc1cc(C)cc(OCC(=O)N2N=C(C(F)(F)F)CC2(O)C(C)(C)C)c1 (stereo not drawn)	3.64%
O=C(CSc1nc2ccccc2c(=O)n1-c1ccccc1Cl)NC1CCS(=O)(=O)C1 (stereo not drawn)	6.55%

SMILES	hERG current change (%, negative = inhibition) at 10uM
O=C(c1ccc(Cn2c(=O)[nH]c3ccccc3c2=O)cc1)N1CCN(c2ccccn2)CC1	0.196%
Cc1nc(C(=O)NC2CC2)sc1C1(C)CC(c2ccccc2)=NO1 (stereo not drawn)	-8.63%
CN(C)CCN(C(=O)c1cc(Cl)sc1Cl)c1nc2ccc(F)cc2s1.Cl	-67.3%
CCc1ccc(-c2cc(C)no2)cc1S(=O)(=O)NCCN1CCC(C)CC1	-7.14%
O=C(COc1ccc(S(=O)(=O)NC2CCCCC2)cc1)NC1CCCCC1	-54.1%
CC(=O)Nc1ccc(OCC(O)CNC2CCCC2)cc1.Cl (stereo not drawn)	6.24%
COc1ccc(N2CCN(CCNC(=O)c3c(C)cc(=O)oc3C)CC2)cc1	-12.2%
O=c1c2cc(NC(=S)N3CCCCCC3)ccc2nc2n1CCCCC2	-43.9%
CCCNC(=O)COC(=O)c1cccnc1Nc1ccccc1F	-9.21%
CC(C)C[C@H](NC(=O)c1[nH]cnc1C(=O)N[C@@H](C)c1ccccc1)C(=O)OC(C)(C)C	12.5%
CCOc1cc(/C=C(/C#N)c2nc3ccccc3[nH]2)ccc1OCc1ccc(C(=O)O)o1	3.75%
COc1cccc(NC(=O)CCCOc2cc(=O)n(C)c3ccccc23)c1	12.6%
C/C(CC(=O)Nc1cc(C)ccn1)=N\NC(=O)c1ccncc1	19.7%
Cl.O=C(NCCN1CCCC1)c1cccc(Cl)c1	-51.6%
COc1cccc(CN2CCCC(C(=O)c3ccccc3SC)C2)c1O (stereo not drawn)	-77.5%
O=C(COc1ccc(F)cc1)N(Cc1ccc(Cl)cc1)C1CCS(=O)(=O)C1 (stereo not drawn)	-38.7%
CC(C)(C)CC(=O)NCCc1csc(-c2ccccc2)n1	-7.63%
O=C(NCCc1c[nH]c2ccccc12)/C(=C\c1cccnc1)NC(=O)c1ccco1	-65.1%
CSc1ccc(CN(C)C(=O)CSCC(=O)Nc2cc(C)on2)cc1	6.59%
COc1cc(NC(=O)COc2ccc(-n3ccnc3)cc2)cc(OC)c1	-51.3%
Cc1cccc(-c2nc(CS(=O)CC(=O)NC3CCCCC3)c(C)o2)c1 (stereo not drawn)	-3.93%

SMILES	hERG current change (%, negative = inhibition) at 10uM
N#Cc1ccc(-c2ccccc2)nc1Sc1ccc(F)cc1	13.2%
CCCCCC(=O)N1CC2(CC(c3cccc(NC(=O)c4ccccc4)c3)=NO2)C[C@@H]1C(N)=O (stereo partly drawn)	-54.6%
COc1cccc(-n2c(C)n[nH]c2=O)c1	14.1%
COc1ccccc1C(=O)NNC(=O)c1ccc(Br)o1	14%
Br.CN1CCN(CC(=O)c2cc(C(C)(C)C)c(O)c(C(C)(C)C)c2)CC1	-13.3%
Cc1cc(C(=O)Nc2ncn[nH]2)ccc1[N+](=O)[O-]	26.3%
Cc1ccc2nc3c(cc(C(=O)NCc4ccco4)c(=N)n3C3CCCC3)c(=O)n2c1	-75.8%
CCN1CCN(CCOCCOc2ccccc2-c2ccccc2)CC1.O=C(O)C(=O)O	-35.6%
O=[N+]([O-])c1ccc(N2CCN(C(=S)Nc3ccc(F)cc3F)CC2)cc1	-18.5%
Cl.O=C(CCN1CCCC1)Nc1ccccc1	4.69%
COc1ccc(C(N)=O)cc1NC(=O)c1cccc(F)c1	18.9%
COCCN(CCOC)CC(O)COC(c1ccccc1)c1ccccc1 (stereo not drawn)	-35.9%
Cc1ccc(C(=O)N2CCN(c3ncnc4c(-c5ccccc5)nsc34)CC2)cc1	18.1%
Cc1cc(C)c2nc(N(CCCN(C)C)C(=O)c3ccc(S(=O)(=O)N4CCCCCC4)cc3)sc2c1.Cl	-20.3%
COCCCNc1ncnc2sc3c(c12)CCC(C)C3 (stereo not drawn)	-24.5%
COC(=O)c1c(C)oc(C)c(C(=O)OC)c1=O	5.25%
Cc1cccc(NC(=O)c2sc3ncn(CC(=O)N4CCN(c5ccccn5)CC4)c(=O)c3c2C)c1	-61.4%
O=C(CSc1ccc2nnc(-c3cccnc3)n2n1)Nc1cccc(F)c1	-43.6%
c1cc(CNCCc2ccc3c(c2)OCO3)ccn1	18.3%
COc1ccccc1N1CCN(C2CCN(C3CCC(c4ccccc4)CC3)CC2)CC1.O=C(O)C(=O)O (stereo not drawn)	-74.1%
CCN(CCNC(=O)CC1Oc2ccccc2NC1=O)c1ccccc1 (stereo not drawn)	9.82%

Reference: PMC4336329 (PLoS ONE, 2015)
